Shown are actives, neighbours in structure and some others; about 4.3% of the full set was active somewhere.
SW480 rereplic = A quantitative high throughput screen for small molecules that induce DNA re-replication in SW480 colon adenocarcinoma cells; SW480 DNA re-replication, Hoechst DNA content imaging, 48 h; Potency, µM (doses to about 46.1 µM), without a hit: top-dose re-replication activation, hits mostly activators; 340,000 compounds, 1.8% hits; AID 624297, 2012; also: potency is read from the fitted curve at half-maximal effect; % of control where 0% means no effect; nearly all actives have a fitted effect of over 55% in size
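DNA re-replication was detected as more nuclei of elevated Hoechst intensity after 48 hr exposure to compound (23 nL pinned per well of 250 cells).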
MCF10A rereplic = A quantitative high throughput screen for small molecules that induce DNA re-replication in MCF 10a normal breast cells; 350,000 compounds, 2.9% hits; Potency, µM (doses to about 46.1 µM), for inactives: at the highest dose activity, positive = re-replication, hits mostly activators; MCF 10A DNA re-replication, Hoechst nuclear intensity, 48 h; also: potency is read from the fitted curve at half-maximal effect; % of control where 0% means no effect; nearly all actives have a fitted effect of over 50% in size
Giardia kill = Small Molecules that selectively kill Giardia lamblia: qHTS; Giardia lamblia trophozoite viability; activity change, % at 7.66 µM, hits read low; 340,000 compounds, 0.15% hits; in the data active = activity change below about -80%; inconclusive = between about -30% and that limit;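 also: parasites exposed to compound for two days anaerobically before the ATP read; % is scaled to controls: 0 for no effect and ±100 for the full control effect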
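Media and compound were dispensed first, then trophozoites at 100 cells/well; plates sat 48 hrs at 37 deg C without oxygen before ATP luminescence reagent was added and read after 15-30 min at room temperature.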
uPA generation = qHTS for Inhibitors of Cell Surface uPA Generation | AID 540303, 2011 | cell surface uPA generation assay, qHTS | Potency, µM (titrated, usually from 38.3 µM), without a hit: at the top dose activity change, negative = inhibition, actives largely listed as inhibitors | 330,000 compounds, 0.31% hits; active = well fitted inhibition curve with a large enough effect; inconclusive = small, poorly fitted or top-dose-only effect; inactive = no such curve, though single readings can be large or run the other way; tested in mouse RAW 264.7 cells; also: potency is read from the fitted curve at half-maximal effect; % is scaled to controls: 0 for no effect and ±100 for the full control effect; nearly all actives have a fitted effect of over 55% in size
Starred values were filed as active, the others as inactive; ? = inconclusive; . = no result given; ! = a repeat was not active; [ ] = remark or other dose. Unless noted, calls follow the shape of the dose curve; as a rule, active = well fitted activation curve with a large enough effect; inconclusive = small, poorly fitted or top-dose-only effect; inactive = no such curve, though single readings can be large or run the other way.

SMILES	SW480 rereplic	MCF10A rereplic	Giardia kill	uPA generation
O=c1c2ccccc2nc(/C=C/c2ccc(O)cc2)n1-c1cccc(O)c1	?	23µM*	?	-3%
COCC(C)OC(=O)c1c(N)n(Cc2ccco2)c2nc3ccccc3nc12 (configuration not stated)	4%	0%	-2	11%
CC1(NC(=O)CC(c2ccccc2)(c2ccccc2)c2ccccc2)CCN(CCCc2ccccc2)C1=O (configuration not stated)	-1%	?	7	?
COc1ccc(CNc2oc(-c3cccc4ccccc34)nc2P(=O)(OC)OC)cc1	18µM*	21µM*	27	-12%
COC(=O)C1=C(c2cc3ccccc3o2)C[C@@H]2CC[C@H]1N2C(=O)N1CCCCC1	12µM*	?	-4	?
CCC1(C2=NCCN2)Cc2ccccc2O1 (configuration not stated)	12µM*!	?	-24	8%
Cc1cccc(CN2CCCC(C(=O)Nc3ccc(-c4cscn4)cc3)C2)c1 (configuration not stated)	?	5%	9	?
CC(C)(C)c1nc(N2CCN(C(=O)c3ccco3)CC2)c2nnn(Cc3ccccc3Cl)c2n1	10%	18µM*	5	-1%
COc1ccc(CC(=O)NC(=S)NNC(=O)COc2c(C)cccc2C)cc1	-9%	?	-11	-1%
OC[C@@H](O)[C@H]1O[C@@H]2OC(C(Cl)(Cl)Cl)O[C@H]2[C@H]1O (some centres not stated)	-4%	2%	.	.
CC(C)N1C(=O)/C(=C/C=C/c2ccco2)C(=O)N(Cc2ccco2)C1=O	?	9.2µM*	26	-9%
O=C(Nc1nnc(SCc2ccccc2Cl)s1)C1COc2ccccc2O1 (configuration not stated)	-7%	?	9	3%
CCOP(=O)(OCC)c1nc(-c2ccc(Cl)cc2)oc1NCc1ccccc1	-16%	2%	6	-9%
Nc1ccc2c3c(cccc13)CC2	16µM*	16µM*	13	-15%
NC(N)=N/N=C/c1cn(-c2ccccc2)nc1-c1cccs1	-19%	7.3µM*	-10	-8%
COc1cc([C@@H]2c3cc4c(cc3[C@H](O)[C@H]3COC(=O)[C@H]23)OCO4)cc(OC)c1OC	0.023µM*	0.021µM*	?	-61%
CC(O)C1C=CC=CC(=O)OC2CC3OC4C5OC5(C)CCC4(COC(=O)C4OC4(C)C(O)CO1)C2(C)C31CO1 (configuration not stated)	0.46µM*	0.15µM*	-13	-9%
C=C1N2CCC(CC2)C1(O)c1ccc(C)cc1 (configuration not stated)	-4%	5%	-10	1%
CC(=O)c1ccc(NC(=O)CSc2nc(=O)cc(N)n2-c2ccccc2)cc1	62%[1.84 µM]	-20%	2	4%
O=C(CCl)Nc1sccc1C(=O)c1ccccc1	?	?	-27	-4%
Cc1cc(C(=O)Nc2ccc3c(c2)OCCO3)nn1C(C)(C)C	-1%	9%	-14	-25%
Nc1c(C(=O)NCc2ccco2)c2nc3ccccc3nc2n1Cc1ccccc1	21µM*	?	8	8%
O=C(Cn1ncc(Cl)c(Cl)c1=O)NCC1CCCCC1	?	5.8µM*	-9	?
O=C(CN1CC=C(c2ccccc2)CC1)Nc1c(Cl)cccc1Cl	-5%	14%	-23	1%
O=C(CCl)NN=C(c1ccccc1)c1ccccc1	?	15µM*	36	3%
SMILES	SW480 rereplic	MCF10A rereplic	Giardia kill	uPA generation
O=C1NC(=O)N(Cc2ccco2)C(=O)/C1=C\c1cccn1CCOc1ccc(Cl)cc1	0%	?	-2	-4%
COc1ccc2nc(NC(=O)CCc3nc(C4=CCN(C)CC4)no3)sc2c1	-4%	4%	?	-8%
CCCCCCC[n+]1ccc(-c2cc[n+](CCCCCCC)cc2)cc1	?	19%	-8	-7%
C[C@@]12CC[C@H]3[C@@H](CC[C@@H]4C[C@H]5S[C@H]5C[C@]43C)[C@H]1CC[C@H]2O	-1%[20.6 µM]	10%[20.6 µM]	.	.
COc1ccc(-n2c(/C=C/c3ccc(O)cc3)nc3ccccc3c2=O)cc1	-3%	0.82µM*	-23	7%
Cc1ccc(S(=O)(=O)Nc2ccccc2N(C)S(=O)(=O)c2ccc(C)cc2)cc1	0%[9.22 µM]	-8%	-1	?

Source: PubChem (National Center for Advancing Translational Sciences (NCATS))
